About 7,900 targets were measured; listed, in parts, are those with a hit and a random draw of the rest. About 0.6% of all pairs of compound and target were hits. Unmarked numbers belong to inactive results.
Key:
Test in all cases: log2 fold change, soluble protein after heating vs DMSO (PISA); higher = thermal stabilisation; K562 cells, 10 uM, 30 min; active = over 0.2 and 3.5 SD of the protein, either way, in both replicates (recomputed)
[1] = compound: CC[C@@H]1C(=O)N(C)c2cnc(Nc3ccc(C(=O)NC4CCN(C)CC4)cc3OC)nc2N1C1CCCC1
Summary of the method: (§1)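 K562 cells at 2×10^6 cells/mL were treated for 30 min with 10 μM compound, and aliquots were heated for 3 min over 48°C-58°C before pooling. Extraction used PBS with 0.5% NP-40 at 4°C, and soluble protein was the supernatant after 21,000xg for 90 min, measured by TMTpro 16plex LC-MS/MS with channel sums equalised. Thermal stability values, relative to control samples and from duplicates, are log2 fold changes.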

volasertib = compound: CC[C@@H]1C(=O)N(C)c2cnc(Nc3ccc(C(=O)N[C@H]4CC[C@H](N5CCN(CC6CC6)CC5)CC4)cc3OC)nc2N1C(C)C [volasertib]
Summary of the method: as §1

[2] = compound: CC[C@H](C)N1C=C(C2=C(C=C(C=C21)C3=CN=C(C=C3)N4CCNCC4)C(=O)NCC5=C(C=C(NC5=O)C)C)C
Summary of the method: as §1

epoxomicin = compound: CC[C@H](C)[C@@H](C(=O)N[C@@H]([C@@H](C)O)C(=O)N[C@@H](CC(C)C)C(=O)[C@]1(CO1)C)NC(=O)[C@H]([C@@H](C)CC)N(C)C(=O)C [epoxomicin]
Summary of the method: as §1

[3] = compound: CCn1c(C(=O)N(C2CC2)C2CC2)cc2c3c(ncn3C)c(Nc3cc(C)n(C)n3)nc21
Summary of the method: as §1

[4] = compound: CCn1cc(-c2ccnc3[nH]c(-c4cccc(CN(C)C)c4)cc23)c(-c2ccc(NC(=O)N(C)C)cc2)n1
Summary of the method: as §1

[5] = compound: CN(C)CC(=O)Nc1ccc2[nH]c(=O)c3ccccc3c2c1
Summary of the method: as §1

rosiglitazone = compound: CN(CCOC1=CC=C(C=C1)C[C@H]2C(=O)NC(=O)S2)C3=CC=CC=N3 (racemic) [rosiglitazone]
Summary of the method: as §1

[6] = compound: CN1C2=C(C3=C1C(=O)N(N=C3)CC4=CC(=CC=C4)N)SC(=C2)S(=O)C
Summary of the method: as §1

[7] = compound: CN1CCC(CNc2ccc3ncc(-c4cccc(OC(F)(F)F)c4)n3n2)CC1
Summary of the method: as §1

Chain of UniProt O95628 (O95628 whole entry, looked up): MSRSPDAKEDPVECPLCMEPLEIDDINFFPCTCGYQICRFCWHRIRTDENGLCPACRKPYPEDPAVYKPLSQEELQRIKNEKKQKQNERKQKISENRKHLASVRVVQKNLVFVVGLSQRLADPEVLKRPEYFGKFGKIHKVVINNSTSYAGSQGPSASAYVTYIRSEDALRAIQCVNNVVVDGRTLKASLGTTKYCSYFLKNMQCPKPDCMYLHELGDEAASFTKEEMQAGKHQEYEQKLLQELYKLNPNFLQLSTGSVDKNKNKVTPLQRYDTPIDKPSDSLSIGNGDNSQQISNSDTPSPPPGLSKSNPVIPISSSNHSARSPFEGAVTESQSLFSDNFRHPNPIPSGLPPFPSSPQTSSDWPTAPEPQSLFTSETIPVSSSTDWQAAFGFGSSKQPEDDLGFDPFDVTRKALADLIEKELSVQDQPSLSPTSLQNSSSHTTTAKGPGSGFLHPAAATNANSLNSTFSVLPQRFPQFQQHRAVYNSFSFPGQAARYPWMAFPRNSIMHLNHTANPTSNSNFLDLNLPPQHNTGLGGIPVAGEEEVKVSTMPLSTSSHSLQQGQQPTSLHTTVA
Chain of UniProt Q5T5Y3 (Q5T5Y3 whole entry, looked up): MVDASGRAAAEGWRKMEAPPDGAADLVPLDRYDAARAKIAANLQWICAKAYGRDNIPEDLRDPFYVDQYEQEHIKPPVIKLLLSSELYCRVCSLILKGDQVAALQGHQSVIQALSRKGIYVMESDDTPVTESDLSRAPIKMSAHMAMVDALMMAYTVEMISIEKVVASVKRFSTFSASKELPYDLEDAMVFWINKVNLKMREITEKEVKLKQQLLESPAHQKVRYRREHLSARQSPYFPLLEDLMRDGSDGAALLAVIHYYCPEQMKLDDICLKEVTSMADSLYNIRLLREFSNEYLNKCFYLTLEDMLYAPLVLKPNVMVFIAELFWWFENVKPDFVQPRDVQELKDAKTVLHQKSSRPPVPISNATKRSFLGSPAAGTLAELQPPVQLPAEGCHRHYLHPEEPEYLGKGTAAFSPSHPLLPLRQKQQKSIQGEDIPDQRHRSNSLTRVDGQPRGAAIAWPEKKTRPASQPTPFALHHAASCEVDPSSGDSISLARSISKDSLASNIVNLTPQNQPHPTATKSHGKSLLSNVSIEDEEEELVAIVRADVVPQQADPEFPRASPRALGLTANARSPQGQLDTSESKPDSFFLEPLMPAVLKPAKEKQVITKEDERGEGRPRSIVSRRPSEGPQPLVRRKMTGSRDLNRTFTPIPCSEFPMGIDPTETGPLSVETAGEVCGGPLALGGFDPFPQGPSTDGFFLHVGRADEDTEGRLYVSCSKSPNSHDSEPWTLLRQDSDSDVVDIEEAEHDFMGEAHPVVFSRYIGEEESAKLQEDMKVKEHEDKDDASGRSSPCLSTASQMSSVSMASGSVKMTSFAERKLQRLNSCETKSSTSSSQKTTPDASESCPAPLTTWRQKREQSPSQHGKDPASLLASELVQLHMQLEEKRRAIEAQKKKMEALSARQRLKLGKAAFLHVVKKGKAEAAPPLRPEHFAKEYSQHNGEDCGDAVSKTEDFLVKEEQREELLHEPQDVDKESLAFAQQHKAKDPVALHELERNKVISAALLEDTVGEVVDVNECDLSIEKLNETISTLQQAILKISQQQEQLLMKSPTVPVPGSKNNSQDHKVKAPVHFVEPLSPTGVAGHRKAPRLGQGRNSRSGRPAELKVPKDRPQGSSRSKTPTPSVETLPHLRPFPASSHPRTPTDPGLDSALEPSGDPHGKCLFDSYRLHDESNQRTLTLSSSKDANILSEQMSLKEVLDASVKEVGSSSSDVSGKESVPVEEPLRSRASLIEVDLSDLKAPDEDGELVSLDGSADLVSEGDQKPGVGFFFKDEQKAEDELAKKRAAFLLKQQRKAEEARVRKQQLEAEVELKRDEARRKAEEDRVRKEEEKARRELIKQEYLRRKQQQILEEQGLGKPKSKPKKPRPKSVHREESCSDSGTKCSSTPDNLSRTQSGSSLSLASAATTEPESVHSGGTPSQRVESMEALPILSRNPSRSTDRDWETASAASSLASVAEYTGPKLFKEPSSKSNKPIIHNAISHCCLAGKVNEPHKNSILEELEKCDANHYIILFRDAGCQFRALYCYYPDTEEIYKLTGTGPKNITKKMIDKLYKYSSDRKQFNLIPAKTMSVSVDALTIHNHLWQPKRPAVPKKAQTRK
Chain of UniProt O75153 (O75153 whole entry, looked up): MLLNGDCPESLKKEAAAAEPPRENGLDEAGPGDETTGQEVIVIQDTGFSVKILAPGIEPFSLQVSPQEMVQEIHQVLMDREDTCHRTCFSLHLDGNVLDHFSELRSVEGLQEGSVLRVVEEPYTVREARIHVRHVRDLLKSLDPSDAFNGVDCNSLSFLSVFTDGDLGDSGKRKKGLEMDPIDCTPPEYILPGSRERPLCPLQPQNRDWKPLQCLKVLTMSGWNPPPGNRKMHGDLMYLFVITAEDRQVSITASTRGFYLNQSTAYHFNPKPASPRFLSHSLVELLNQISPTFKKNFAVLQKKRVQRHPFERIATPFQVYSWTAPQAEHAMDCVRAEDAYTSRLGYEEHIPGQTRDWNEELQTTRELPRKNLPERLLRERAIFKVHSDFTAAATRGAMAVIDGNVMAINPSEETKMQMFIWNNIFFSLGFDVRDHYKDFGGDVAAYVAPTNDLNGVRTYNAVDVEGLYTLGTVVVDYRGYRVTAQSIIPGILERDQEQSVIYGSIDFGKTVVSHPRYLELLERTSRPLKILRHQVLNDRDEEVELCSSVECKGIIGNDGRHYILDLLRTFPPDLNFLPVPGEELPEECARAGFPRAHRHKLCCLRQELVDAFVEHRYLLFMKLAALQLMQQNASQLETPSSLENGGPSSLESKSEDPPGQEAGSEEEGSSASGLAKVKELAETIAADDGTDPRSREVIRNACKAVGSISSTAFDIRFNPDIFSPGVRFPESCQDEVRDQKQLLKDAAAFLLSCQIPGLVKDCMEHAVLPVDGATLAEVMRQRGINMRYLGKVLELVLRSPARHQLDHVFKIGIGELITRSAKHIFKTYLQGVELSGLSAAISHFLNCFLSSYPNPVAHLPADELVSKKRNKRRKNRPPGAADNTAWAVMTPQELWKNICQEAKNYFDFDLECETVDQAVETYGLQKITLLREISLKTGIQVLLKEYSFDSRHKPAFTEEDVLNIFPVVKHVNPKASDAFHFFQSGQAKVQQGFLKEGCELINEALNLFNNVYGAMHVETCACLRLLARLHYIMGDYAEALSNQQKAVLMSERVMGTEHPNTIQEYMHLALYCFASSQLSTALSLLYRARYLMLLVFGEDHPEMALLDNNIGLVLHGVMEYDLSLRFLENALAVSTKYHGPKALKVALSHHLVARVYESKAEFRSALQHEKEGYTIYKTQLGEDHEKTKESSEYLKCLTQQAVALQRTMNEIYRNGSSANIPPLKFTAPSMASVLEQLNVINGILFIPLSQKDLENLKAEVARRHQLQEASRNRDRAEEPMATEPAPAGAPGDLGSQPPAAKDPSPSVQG
Chain of UniProt Q8IX12 (Q8IX12 whole entry, looked up): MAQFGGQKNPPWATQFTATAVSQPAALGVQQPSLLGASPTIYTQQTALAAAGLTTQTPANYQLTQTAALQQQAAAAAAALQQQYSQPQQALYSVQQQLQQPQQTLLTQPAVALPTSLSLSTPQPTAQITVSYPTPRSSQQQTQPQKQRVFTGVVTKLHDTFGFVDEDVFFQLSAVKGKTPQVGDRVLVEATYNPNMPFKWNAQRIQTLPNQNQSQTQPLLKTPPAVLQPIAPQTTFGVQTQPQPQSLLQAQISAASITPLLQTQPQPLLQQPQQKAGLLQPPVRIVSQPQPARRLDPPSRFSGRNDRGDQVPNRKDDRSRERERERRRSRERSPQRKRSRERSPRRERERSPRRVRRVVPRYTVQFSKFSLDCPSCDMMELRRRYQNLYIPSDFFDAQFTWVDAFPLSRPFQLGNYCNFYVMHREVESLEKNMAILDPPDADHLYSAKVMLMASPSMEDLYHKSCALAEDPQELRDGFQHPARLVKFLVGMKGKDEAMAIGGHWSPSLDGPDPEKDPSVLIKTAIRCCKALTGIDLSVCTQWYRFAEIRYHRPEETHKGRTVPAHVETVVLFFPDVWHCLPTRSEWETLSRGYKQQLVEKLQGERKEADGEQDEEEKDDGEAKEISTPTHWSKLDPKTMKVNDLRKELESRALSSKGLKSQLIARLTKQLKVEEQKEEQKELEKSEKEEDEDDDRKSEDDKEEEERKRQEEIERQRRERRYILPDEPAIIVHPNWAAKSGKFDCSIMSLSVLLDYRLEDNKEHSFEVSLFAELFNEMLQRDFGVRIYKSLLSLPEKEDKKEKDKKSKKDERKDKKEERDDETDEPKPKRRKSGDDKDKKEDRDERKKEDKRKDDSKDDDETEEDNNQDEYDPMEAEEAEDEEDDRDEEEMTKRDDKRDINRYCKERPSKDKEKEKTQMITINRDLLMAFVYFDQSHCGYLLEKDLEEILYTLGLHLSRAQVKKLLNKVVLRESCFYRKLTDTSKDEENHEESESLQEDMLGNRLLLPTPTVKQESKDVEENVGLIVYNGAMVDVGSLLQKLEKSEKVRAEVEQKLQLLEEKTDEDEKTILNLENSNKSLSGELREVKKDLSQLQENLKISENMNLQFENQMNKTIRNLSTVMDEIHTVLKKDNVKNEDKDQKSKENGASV
Chain of UniProt Q14790 (Q14790 whole entry, looked up): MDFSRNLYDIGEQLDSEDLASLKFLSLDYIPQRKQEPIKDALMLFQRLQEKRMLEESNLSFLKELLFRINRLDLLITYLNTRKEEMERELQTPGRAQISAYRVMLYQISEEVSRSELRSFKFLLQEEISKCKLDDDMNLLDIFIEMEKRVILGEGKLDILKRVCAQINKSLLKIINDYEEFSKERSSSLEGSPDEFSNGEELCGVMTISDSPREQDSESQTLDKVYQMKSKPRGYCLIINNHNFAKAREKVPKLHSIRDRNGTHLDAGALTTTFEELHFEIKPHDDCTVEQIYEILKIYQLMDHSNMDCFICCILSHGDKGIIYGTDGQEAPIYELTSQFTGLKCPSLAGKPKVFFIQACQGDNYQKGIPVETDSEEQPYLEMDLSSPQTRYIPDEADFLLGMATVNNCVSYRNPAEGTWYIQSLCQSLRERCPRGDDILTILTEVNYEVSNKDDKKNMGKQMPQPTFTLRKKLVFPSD

Target | log2 fold change [1] | log2 fold change (volasertib) | log2 fold change [2] | log2 fold change (epoxomicin) | log2 fold change [3] | log2 fold change [4] | log2 fold change [5] | log2 fold change (rosiglitazone) | log2 fold change [6] | log2 fold change [7]
CLUH (UniProt O75153) | 0.225 | 0.632 (active) | 0.015 | -0.028 | 0.047 | -0.113 | 0.094 | 0.134 | 0.019 | 0.387 (active)
CASP8 isoform 9 (UniProt Q14790) | 0.025 | -0.489 (active) | 0.065 | 0.052 | 0.025 | -0.019 | 0 | -0.034 | -0.026 | -0.082
COASY isoform 2 (UniProt Q13057) | -0.068 | -0.266 (active) | 0.027 | -0.013 | 0.061 | -0.052 | 0.038 | 0.017 | -0.08 | -0.132
CDK6 (UniProt Q00534) | -0.027 | -0.03 | 0.007 | 0.088 | 0.043 | 0.014 | 0.007 | 0.011 | 0.062 | -0.1
CAMKK2 (UniProt Q96RR4) | 0.374 | 0.617 (active) | 0.014 | 0.211 | 0.114 | -0.093 | 0.145 | 0.072 | -0.008 | 0.045
CHEK1 (UniProt O14757) | -0.137 | -0.274 (active) | 0.005 | 0.055 | -0.012 | -0.101 | 0.003 | 0.046 | -0.029 | -0.159
CSK (UniProt P41240) | -0.132 | -0.306 (active) | 0.05 | 0.014 | -0.013 | -0.075 | 0.024 | 0.032 | -0.011 | -0.147
CNOT4 isoform 6 (UniProt O95628) | -0.008 | -0.109 | 0.031 | 0.006 | 0.007 | -0.056 | 0.003 | 0.036 | 0.028 | -0.095
CEPT1 (UniProt Q9Y6K0) | -0.186 | -0.231 | -0.066 | -0.043 | 0.039 | -0.025 | 0.059 | 0.067 | -0.072 | 0.03
CBX5 (UniProt P45973) | -0.033 | -0.128 | 0.048 | -0.022 | -0.034 | -0.057 | -0.034 | -0.012 | -0.121 | -0.003
CCAR1 (UniProt Q8IX12) | 0.079 | 0.149 | 0.063 | 0.008 | -0.029 | -0.219 | 0.018 | 0.046 | -0.039 | -0.319 (active)
CCNT1 (UniProt O60563) | 0.023 | -0.085 | 0.069 | -0.063 | 0.028 | 0.035 | -0.055 | -0.024 | 0.132 | -0.036
CAMSAP1 isoform 3 (UniProt Q5T5Y3) | -0.044 | -0.576 (active) | 0.184 | 0.068 | 0.033 | -0.003 | -0.232 | -0.011 | 0.03 | -0.254
CDC42BPA isoform 6 (UniProt Q5VT25) | -0.021 | -0.86 (active) | 0.053 | 0.001 | 0.002 | 0 | 0.042 | 0.026 | 0.078 | -0.359
CELF2 isoform 3 (UniProt O95319) | 0.115 | -0.028 | 0.02 | 0.018 | -0.027 | 0.103 | 0.006 | -0.049 | -0.04 | 0.111

Source: the supplement of paper PMC10849652
